According to ChEMBL document CHEMBL4513216, “Probing the Open Global Health Chemical Diversity Library for Multistage-Active Starting Points for Next-Generation Antimalarials” (ACS Infect Dis, 2020):
Screen size: about 65,000 compounds; about 2,100 (3.2%) showed an effect of 50% or more. The median lay at about -52%. The entries come from a sample that favours strong results as a whole.

Tested on: Plasmodium falciparum
Assay: Screen against P. falciparum Asexual Blood Stage (ABS), at 5uM
Format: functional, Dd2
Conditions: tested at 5 uM

| Compound | INHIBITION [%] |
| --- | --- |
| C[C@]1(O)CN(CCC(N)=O)CC[C@@H]1Oc1cccc(F)c1 | -39.3 |
| COC(=O)c1c(Cl)c(C)nc2onc(C)c12 | -117 |
| COc1ccc(-n2cccn2)c(CN2CCC(O)(CO)CC2)c1 | -36 |
| CNC(=O)COC1COC2(CCN(Cc3ccncc3F)CC2)C1 (stereo not given) | -146 |
| COc1ccccc1N1CC(NC(=O)c2cc(C(C)C)nn2C)CC1=O (stereo not given) | -102 |
| CCN1CC2(CNCCN(C(=O)Nc3ccccc3)C2)CC1=O (stereo not given) | 53.7 |
| Cc1nc(C2(O)CCCNCC2)sc1CCOc1ccc(F)c(F)c1 (stereo not given) | 54.5 |
| Fc1ccc(CN2CCCC(Cn3cncn3)C2)c2ncccc12 (stereo not given) | -1.08 |
| CN1[C@@H](C(=O)NCC2CC2)C[C@H]2CN(Cc3cccc(C#N)c3)C[C@H]21 | 27.2 |
| CCS(=O)(=O)N1CCC2(CC1)CN(CC1CCOC1)c1ccccc12 (stereo not given) | 23.6 |
| Cc1nc(C2(O)CCCNCC2)sc1CCOc1ccc(Cl)cc1 (stereo not given) | 61 |
| Cc1csc(NC(=O)c2cnc(C3CCCN(C)C3)cn2)n1 (stereo not given) | -212 |
| Cc1ccoc1C(=O)N1CCCC(c2cc(C(F)(F)F)[nH]n2)C1 (stereo not given) | -127 |
| COc1ccc(CNc2cnn(C)c(=O)c2Cl)cc1 | -21.1 |
| Cc1cc(C)c2nc(C)c(C(=O)N3CCC(CCN(C)C)CC3)cc2c1 | -87.5 |
| Cc1ccc(CN2Cc3nccn3CC(CN(C)C)C2)s1 (stereo not given) | -47.7 |
| CN(C)c1cc(CNC(=O)c2cc(Cl)ccn2)ccn1 | -158 |
| Cc1ccc(S(=O)(=O)N2CCC(N3CCCCC3)CC2)cc1C | 65.9 |
| Cc1nccc(-c2cccc(NCC(=O)N3CCCC(C)C3)c2)n1 (stereo not given) | -103 |
| CNC(=O)c1cn[nH]c1C1(C)CCCN(Cc2ccccc2OC)C1 (stereo not given) | 31.1 |
| Cc1ccc(N2CCC(Nc3ccc4nnc(C)n4n3)CC2)nc1 | -89 |
| COc1ccc(F)c(F)c1CN1CC(=O)N(c2ccccc2C)CC1C (stereo not given) | 30.6 |
| O=C(c1ccc(-n2cccn2)c(F)c1)N1CCCN2CCCC2C1 (stereo not given) | -23.2 |
| COc1ccccc1CN1CC[C@H]2[C@@H](C1)[C@H](c1ccsc1)CN2C(C)=O | 29.5 |
| CCC(NC(=O)COC)c1ccccc1OCC(=O)N1CCCC1 (stereo not given) | -191 |
| O=C([C@H]1CCCO1)N1CCOC2(CCCN(c3ncccc3F)C2)C1 (stereo not given in full) | -9.29 |
| CN1CCN(CCCNS(=O)(=O)Cc2ccccc2F)CC1 | 18.6 |

| Compound | INHIBITION [%] |
| --- | --- |
| CCc1c(C)sc2c1c(N)nc(=O)n2CCN(C)C | 17.4 |
| CCc1cc(=O)n(CC(=O)N2CCC(C)CC2)c(-c2ccccc2)n1 | -53.5 |
| CC(C)n1c(C2CCCN(CC(N)=O)C2)nc2ccccc21 (stereo not given) | -23.5 |
| Cc1ccc2nc(C)cc(NCCNS(=O)(=O)c3cccnc3)c2c1 | 62.9 |
| CC(C)C(=O)N1CCC(C2C(=O)Nc3ccccc32)CC1 (stereo not given) | -81.3 |
| Fc1ccc(CC2CCN(Cc3cscn3)CC2)cc1 | 50.7 |
| O=C(Cc1ccccc1Cl)NCCN1CCC(c2cccs2)CC1 | 63.6 |
| Cc1cc(F)cc(S(=O)(=O)NCCCN2CCC(O)CC2)c1 | -34.8 |
| Cc1nc(C)c(C(=O)NCCn2nc3ccccn3c2=O)s1 | -42 |
| CC1=C[C@@H](CN2CCCC2)[C@H](C(C)C)C[C@H]1Cc1nnc(C)o1 | 0.0851 |
| COc1ccc(F)c(CN2CCCC(O)(CNCc3ncc[nH]3)C2=O)c1 (stereo not given) | -93.5 |
| COCCNc1nc2c(c(NCC3CCOC3)n1)CCNCC2 (stereo not given) | -47.9 |
| CCC(CN1CCCC1)n1cncc1-c1cnn(-c2ccc(F)cc2)c1 (stereo not given) | 43 |
| Cn1cc(CN(Cc2ccccn2)Cc2ccccc2Cl)cn1 | -31.1 |
| O=C1Nc2ccccc2C1C1CCN(C(=O)C2CC2)CC1 (stereo not given) | -87.8 |
| COc1ccc(CN(C)[C@@H]2CN(C(=O)c3cncs3)C[C@H]2O)cc1 | -40.5 |
| COc1ccc(CCC2CCCCN2)cc1OC (stereo not given) | -112 |
| CC(C)N1CCC(CNCc2c[nH]nc2C(C)(C)C)C1 (stereo not given) | -90.2 |
| COc1ccccc1N1CCC(CNCc2cccc(O)c2)C1 (stereo not given) | 56.8 |
| O=C(CCc1nnc2ccccn2c1=O)NCc1ccc2c(c1)OCO2 | -108 |
| Fc1ccc(CN2CCO[C@H]3[C@H](OCC4CCCC4)CC[C@@H]32)cc1 | -74.2 |
| CCn1c(CN(C)Cc2csc(C)n2)nc2cc(F)ccc21 | 61 |
| CCCN1CCc2c(C(=O)N(C)Cc3ccccn3)nn(C)c2C1 | -23.7 |
| COc1cc(F)ccc1-c1cc(CO)ccn1 | -92 |
| O=C(NCCN1CCOCC1)c1ccnn1-c1ccc2ccccn12 | -33.3 |
| Cc1csc(CN2CC[C@H]3O[C@H](C(=O)Nc4cccnc4)CC[C@H]32)n1 | -18.1 |
| Cc1cc2c(N3CCC(N(C)Cc4nccs4)CC3)ncnc2s1 | -19.4 |

| Compound | INHIBITION [%] |
| --- | --- |
| Cc1ccc(C(CNCc2cccn2C)N2CCOCC2)s1 (stereo not given) | -38.5 |
| Cc1nc(CN2CCCC(CCc3ccc(F)cc3F)C2)c[nH]1 (stereo not given) | 57.6 |
| Clc1ccc2nc(N3CCC(NCCCC4CCOC4)CC3)sc2c1 (stereo not given) | 66.2 |
| CC(C)CN1C(=O)C2(CCN(CC3CCOCC3)C2)c2ccccc21 (stereo not given) | 39.6 |
| c1ccc(C2=NOC3(CCN(Cc4c[nH]c5ccccc45)CC3)C2)cc1 | 36.1 |
| CC(C)[C@@H]1CN(CCCOc2ccc(F)cc2)C[C@H]1NS(C)(=O)=O | 53.7 |
| O=C([C@@H]1CCO[C@@H]2CCN(Cc3cccs3)C[C@H]21)N1CCCCO1 | -36.6 |
| CN1CC(=O)N(c2ccccc2)Cc2c(NC3CC3)ncnc21 | -97.2 |
| COCCN1CCc2cc(C(=O)NC(C)C)c(NCC3CC3)nc2CC1 | 33.6 |
| N#Cc1ccc(C(=O)N2CCn3cc(CN4CCCCC4)nc3C2)cc1 | -96.9 |
| COc1ccc(Oc2ccc(C(F)(F)F)cn2)cc1CN1CCCC1 | 51.7 |
| CC(C)n1c(=O)c2ccccc2n(CCN(C)C)c1=O | 36.1 |
| Cc1cccc(C(=O)N2C[C@@H](OCc3cccnc3)[C@H]3OCCC[C@@H]32)n1 | -103 |
| CCN1CCC2(C1)CN(S(=O)(=O)c1cn(C)cn1)C2 | -42.2 |
| c1ccc(CCNc2cccc(C3CCCNC3)n2)cc1 (stereo not given) | 66.8 |
| c1ccc(OCCNC2CCN(c3ncccn3)CC2)cc1 | -15.2 |
| CS(=O)(=O)NCCCN1CCCCC1c1cc2ccccc2[nH]1 (stereo not given) | 58.9 |
| COc1ccc(C)cc1C(=O)NC(CC(=O)O)c1cccs1 (stereo not given) | -134 |
| COC(=O)c1ccccc1C(=O)N(CCN(C)C)Cc1sccc1C | 18.3 |
| CC/C=C(\C)CN1CCC(CNC(=O)c2c[nH]c(=O)c(Cl)c2)C1 (stereo not given) | -7.22 |
| COc1ccc(C2(C(=O)NC3CCc4nccn4C3)CCCC2)cc1 (stereo not given) | 47.5 |
| COCc1cccc(CNC(=O)CN2CCCC2c2noc(C)n2)c1 (stereo not given) | -27.1 |
| CSc1nccc(N2CCC(NCc3nc(C)cc(C)n3)CC2)n1 | -119 |
| CC(=O)N(Cc1noc(C)n1)C1CCN(CCOc2ccccc2)C1 (stereo not given) | -79.1 |
| Cc1n[nH]c(C)c1-c1cc(-c2ccc[nH]2)nc(N)c1C#N | -185 |
| CN(Cc1ccco1)C[C@H]1OC[C@@H]2CCN(Cc3cccnc3)C[C@@H]21 | -38.5 |
| Cc1ccc(CN2CCN(C(=O)c3ccc(CO)cc3)C(C)C2=O)cc1 (stereo not given) | -121 |

| Compound | INHIBITION [%] |
| --- | --- |
| CCc1nnc(Nc2cccc(C3CCN(c4cnccn4)CC3)n2)s1 | 55.5 |
| O=C(C1CCC1)N1CCN(Cc2ccsc2)[C@H]2CS(=O)(=O)C[C@H]21 | -87.7 |
| CCc1c(C)nc2cc(C3CCN(CCc4ccccc4)C3)nn2c1O (stereo not given) | -23 |
| Fc1cc(Oc2ccc(C(F)(F)F)cn2)cc(F)c1CN1CCCC1 | 24.4 |
| CC(O)CN1CCC(CNCc2cccc(OC(C)C)c2)CC1 (stereo not given) | 62.4 |
| CC(=O)NCCNC(=O)c1cc(COc2ccccc2)[nH]n1 | -173 |
| CC(C)CN1CCC(NC(=O)c2ccc(F)cc2I)CC1 | 23.2 |
| CN1CCC(N(CCc2ccccc2)C(=O)c2ccc(C#N)cc2)CC1 | 28.4 |
| Clc1cc(Cl)cc(OCCN2CCC(n3cncn3)CC2)c1 | 33.8 |
| COc1ccc(CNC2CCN(c3ccccc3)C2)c(OC)c1OC (stereo not given) | 55.2 |
| COc1ccc(-c2ccnc(N)c2)c(OC)c1 | -90.3 |
| CN(C)[C@@H]1CN(Cc2ccccn2)C[C@H]1c1cn(C)c2ccccc12 | 52.6 |
| CCOC(=O)N1CCN(c2nc(NC3CC3)c3ccccc3n2)CC1 | 4.86 |
| COc1cccc(-c2ncc(CN3C[C@H]4CC[C@@H](C3)N(C)C4=O)s2)c1 | -211 |
| O=C(O)c1cccnc1CN1CCCC1CCc1ccccc1 (stereo not given) | -78 |
| Cc1nccc(-c2cccc(-c3ccn(CC4CCNC4)n3)c2)n1 (stereo not given) | -137 |
| CN(C)c1nc(N2CCCC2)nc2c1CCN(Cc1nccn1C)CC2 | 7.51 |
| CC(C)N1CCO[C@@H]2CN(S(=O)(=O)c3cccs3)CC[C@@H]2C1 | 52.1 |
| Cc1cc(Cl)cc(C)c1CNC1CCN(CC(=O)N(C)C)CC1 | 54.4 |
| O=C(NC1CC1)N1CCOCC2(C1)CN(c1ccccc1)C(=O)CO2 (stereo not given) | -77.9 |
| CCc1nc(C)c(CC(=O)N2CCC3(CC2)OCCCC3O)c(=O)[nH]1 (stereo not given) | -109 |
| Cc1cnn(CC(C)NCc2ccc(-n3cccn3)cc2)c1 (stereo not given) | -72.7 |
| Clc1cccc(C(CNCc2cccnc2)N2CCOCC2)c1 (stereo not given) | 56.9 |
| COc1nccc(N2CC[C@@H](N3CCCCCC3)[C@H](O)C2)c1C#N | 52.3 |
